In all, about 190,000 compounds went through this assay and about 1,300 (0.68%) were called active. Rule as the data show it: active = inhibition above about 50%; inactive = the rest. For the sample, actives were picked, then their nearest neighbours and some compounds at random.
These compounds were tested against Mannose-6-phosphate isomerase (Homo sapiens) (UniProt P34949) (assay: MPI inhibition at elevated mannose 6-phosphate – biochemical, fluorescence intensity, high mannose 6-phosphate, primary screen (AID 1220)). Conditions: recombinant PMI enzyme, coupled fluorescence intensity; at 20 µM; hits give high values.
Mannose-6-phosphate isomerase (Homo sapiens), sequence (P34949 whole entry, looked up): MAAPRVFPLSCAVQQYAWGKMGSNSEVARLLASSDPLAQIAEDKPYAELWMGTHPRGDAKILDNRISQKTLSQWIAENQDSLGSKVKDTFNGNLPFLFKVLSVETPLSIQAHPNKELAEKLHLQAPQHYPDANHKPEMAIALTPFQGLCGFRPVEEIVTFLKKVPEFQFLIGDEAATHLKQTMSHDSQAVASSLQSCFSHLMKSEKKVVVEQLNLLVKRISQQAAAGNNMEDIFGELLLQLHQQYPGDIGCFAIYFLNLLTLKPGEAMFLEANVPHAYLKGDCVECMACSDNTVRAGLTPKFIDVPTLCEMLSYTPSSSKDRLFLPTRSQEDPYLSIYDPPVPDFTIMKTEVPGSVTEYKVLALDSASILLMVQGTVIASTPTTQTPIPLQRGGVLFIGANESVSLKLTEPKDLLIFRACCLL

| SMILES | inhibition |
| --- | --- |
| COc1ccc2c(c1)OC13CCN(C)CC1C2C(C(=O)c1ccc(F)cc1)C(=O)N3 (configuration not stated) | -3.5% (inactive) |
| COc1ccc(NC(=S)N(CCN2CCOCC2)Cc2cc3cc4c(cc3[nH]c2=O)OCO4)cc1 | 14.7% (inactive) |
| O=C(CSc1nc2ccccc2c(=O)n1-c1ccccc1)N1CCc2ccccc2C1 | 8% (inactive) |
| Cc1nc2c(C(=O)NCc3ccc4c(c3)OCO4)c[nH]n2c(=O)c1Cl | 7.8% (inactive) |
| CCOc1ccc(NCC2CCOC(C)(C)C2)cc1 (configuration not stated) | 50.9% (active) |
| O=C(CN1C(=O)c2ccccc2C1=O)N1CCOCC1 | 7.3% (inactive) |
| CCC(=O)Nc1cc(-c2nn3c(C)nnc3s2)ccc1C | 1.7% (inactive) |
| Cc1ccc(C=Nc2ccc(N(C)C)cc2)o1 | 51.8% (active) |
| N#CC1=C2SCN(c3ccccc3)CN2C(=O)CC1c1cccs1 (configuration not stated) | -2% (inactive) |
| O=C(c1cccc2cccc(O)c12)N1CCCCC1 | 63.7% (active) |
| COc1ccc(O)c(/C=N/NC(=O)c2ccc(CSc3nc(C)cc(C)n3)cc2)c1 | -12.2% (inactive) |
| O=C(CCOc1ccccc1)Nc1cccc([N+](=O)[O-])c1 | -0.7% (inactive) |
| COc1cc(/C=C2\SC(c3ccc(C)cc3)=NC2=O)cc(OC)c1O | 26.7% (inactive) |
| O=C(CNS(=O)(=O)c1ccccc1F)Nc1ccc(N2CCOCC2)cc1 | 1% (inactive) |
| CC(C)(C)CNc1cc(N2CCCC2)ccc1[N+](=O)[O-] | 11.3% (inactive) |
| CCC(=O)NC1=C(NC(C)c2ccccc2)C(=O)c2ccccc2C1=O (configuration not stated) | -10.2% (inactive) |
| Cc1cc([N+](=O)[O-])cc2c1NC(=O)C2(O)N1CCOCC1 (configuration not stated) | 16.7% (inactive) |
| CC1CCc2c(C(=O)Oc3cccc(-n4cnnn4)c3)csc2C1 (configuration not stated) | 15.6% (inactive) |
| CC(=O)Nc1ccc(C(=O)n2nc(C)cc2C)cc1 | -3.3% (inactive) |
| CCc1ccc(S(=O)(=O)/N=C2\C=CC(=O)c3ccccc32)cc1 | 50.7% (active) |
| CCOc1c(Cl)cc(CNc2ccc(S(N)(=O)=O)cc2)cc1OC | -2% (inactive) |
| COC(=O)c1ccc(C)c(N(CCO)CCO)c1 | 0.5% (inactive) |
| CC(=O)Nc1ccccc1OCC(=O)c1cc(C)n(Cc2cccs2)c1C | 17.5% (inactive) |
| COC(=O)c1ccc(C(=O)Nc2ccc(C(C)C)cc2N)cc1 | -2.9% (inactive) |
| CCOc1cccc(N(C(=O)C2COc3ccccc3O2)C(C(=O)NC2CCCCC2)c2ccc(O)cc2)c1 (configuration not stated) | -4.1% (inactive) |
| Cc1nn2c(=O)c(NC(=O)c3ccc(Cl)cc3)cnc2s1 | 0.6% (inactive) |
| COc1cccc(C2=Nc3cccc4cccc(c34)N2)c1 | -64.5% (inactive) |

Source: PubChem BioAssay AID1220 (Sanford-Burnham Center for Chemical Genomics, 2008)
